Among the data in ChEMBL document CHEMBL1961873, “Compounds: GSK PKIS; Assays: Nanosyn kinase panel” (2012) are inhibition values, retold here.

Molecules are shown by their SMILES.

In general, inhibition refers to the drop in the measured response relative to a control, in per cent.

For assay [1], the target named is Rho-associated protein kinase 1 (Homo sapiens) (UniProt Q13464). The conditions noted are these: at 1 µM.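 Also: reported values are mean percent inhibition of ROCK1.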
Assay [2] concerns the target Rho-associated protein kinase 2 (Homo sapiens) (UniProt O75116). The conditions noted are these: at 0.1 µM.
The target is the same in assay [3]. The conditions noted are these: at 1 µM.
Assay [4] deals with Ribosomal protein S6 kinase alpha-1 (Homo sapiens) (UniProt Q15418). The conditions noted are these: at 0.1 µM.
Ribosomal protein S6 kinase alpha-1 (Homo sapiens), sequence (Q15418 whole entry): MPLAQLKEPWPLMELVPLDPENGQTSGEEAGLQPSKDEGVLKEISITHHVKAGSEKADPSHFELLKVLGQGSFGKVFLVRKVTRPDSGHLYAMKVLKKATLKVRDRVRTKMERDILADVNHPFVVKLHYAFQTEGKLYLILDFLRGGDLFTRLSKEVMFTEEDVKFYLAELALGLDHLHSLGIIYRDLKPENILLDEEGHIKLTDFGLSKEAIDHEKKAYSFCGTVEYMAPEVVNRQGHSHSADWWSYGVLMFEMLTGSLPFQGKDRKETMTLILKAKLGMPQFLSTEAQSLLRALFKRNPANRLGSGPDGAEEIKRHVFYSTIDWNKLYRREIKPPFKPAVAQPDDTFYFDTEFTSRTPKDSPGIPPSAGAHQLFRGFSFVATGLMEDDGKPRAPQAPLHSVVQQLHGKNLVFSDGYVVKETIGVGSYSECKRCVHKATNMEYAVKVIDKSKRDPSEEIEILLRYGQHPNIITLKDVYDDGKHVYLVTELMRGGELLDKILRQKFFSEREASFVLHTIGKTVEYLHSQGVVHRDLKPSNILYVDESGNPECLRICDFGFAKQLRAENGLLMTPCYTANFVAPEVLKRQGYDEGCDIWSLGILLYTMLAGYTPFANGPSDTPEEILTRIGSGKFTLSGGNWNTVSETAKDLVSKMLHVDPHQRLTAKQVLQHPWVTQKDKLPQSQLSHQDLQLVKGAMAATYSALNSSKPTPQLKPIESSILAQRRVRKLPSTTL
Assay [5] has the same target. As to conditions: at 1 µM.
Assay [6] concerns the target Ribosomal protein S6 kinase alpha-3 (Homo sapiens) (UniProt P51812). The conditions noted are these: at 0.1 µM.
Assay [7] shares this target. As to conditions: at 1 µM.
Assay [8] concerns the target Ribosomal protein S6 kinase alpha-2 (Homo sapiens) (UniProt Q15349). The conditions noted are these: at 0.1 µM.
For assay [9] the target is unchanged. As to conditions: at 1 µM.
Assay [10] has as its target Ribosomal protein S6 kinase alpha-6 (Homo sapiens) (UniProt Q9UK32). The conditions noted are these: at 0.1 µM.
Assay [11] has the same target. As to conditions: at 1 µM.
In assay [12] the target is T1, Serine/threonine-protein kinase Sgk1 (Homo sapiens) (UniProt O00141).
T1 sequence (whole entry): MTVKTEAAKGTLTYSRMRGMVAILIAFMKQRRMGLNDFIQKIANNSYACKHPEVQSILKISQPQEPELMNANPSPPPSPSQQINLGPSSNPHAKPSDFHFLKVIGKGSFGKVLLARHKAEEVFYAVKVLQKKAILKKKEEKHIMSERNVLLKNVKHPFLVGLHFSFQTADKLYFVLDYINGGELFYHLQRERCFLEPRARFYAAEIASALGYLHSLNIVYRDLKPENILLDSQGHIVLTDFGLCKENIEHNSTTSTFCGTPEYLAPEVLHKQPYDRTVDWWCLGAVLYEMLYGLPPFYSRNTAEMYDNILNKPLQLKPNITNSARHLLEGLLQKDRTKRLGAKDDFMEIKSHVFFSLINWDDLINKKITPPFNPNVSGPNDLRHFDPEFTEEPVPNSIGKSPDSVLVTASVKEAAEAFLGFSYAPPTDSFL
The conditions noted are these: at 0.1 µM.

In assay [13] the target is T1, Serine/threonine-protein kinase Sgk1 (Homo sapiens). The conditions noted are these: at 1 µM.
The target in assay [14] is T2, Serine/threonine-protein kinase Sgk2 (Homo sapiens) (UniProt Q9HBY8).
T2 sequence (whole entry): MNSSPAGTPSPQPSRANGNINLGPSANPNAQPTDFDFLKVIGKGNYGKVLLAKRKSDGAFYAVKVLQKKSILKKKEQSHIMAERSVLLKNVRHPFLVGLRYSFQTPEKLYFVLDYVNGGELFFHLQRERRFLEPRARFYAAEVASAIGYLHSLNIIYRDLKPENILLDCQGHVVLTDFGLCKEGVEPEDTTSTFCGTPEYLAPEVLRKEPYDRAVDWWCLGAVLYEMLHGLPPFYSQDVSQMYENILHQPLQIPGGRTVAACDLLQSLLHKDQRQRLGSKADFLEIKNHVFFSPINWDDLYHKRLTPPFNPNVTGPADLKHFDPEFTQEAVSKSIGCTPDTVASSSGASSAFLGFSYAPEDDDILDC
The conditions noted are these: at 0.1 µM.

Assay [15] deals with T2, Serine/threonine-protein kinase Sgk2 (Homo sapiens). The conditions noted are these: at 1 µM.
The target of assay [16] is T3, Serine/threonine-protein kinase Sgk3 (Homo sapiens) (UniProt Q96BR1).
T3 sequence (whole entry): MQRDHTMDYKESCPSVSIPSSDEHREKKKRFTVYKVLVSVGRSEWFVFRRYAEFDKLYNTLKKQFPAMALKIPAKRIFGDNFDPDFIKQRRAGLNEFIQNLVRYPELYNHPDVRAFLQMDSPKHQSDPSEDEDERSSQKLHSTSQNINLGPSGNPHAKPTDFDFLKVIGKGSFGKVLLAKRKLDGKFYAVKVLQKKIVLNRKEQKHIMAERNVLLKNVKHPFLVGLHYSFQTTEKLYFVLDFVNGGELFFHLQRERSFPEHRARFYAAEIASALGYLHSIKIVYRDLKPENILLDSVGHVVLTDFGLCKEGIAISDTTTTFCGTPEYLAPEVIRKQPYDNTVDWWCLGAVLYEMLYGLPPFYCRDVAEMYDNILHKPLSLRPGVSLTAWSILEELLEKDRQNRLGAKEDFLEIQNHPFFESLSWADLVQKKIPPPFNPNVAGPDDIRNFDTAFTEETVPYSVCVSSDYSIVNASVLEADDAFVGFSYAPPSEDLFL
The conditions noted are these: at 0.1 µM.

Assay [17] addresses T3, Serine/threonine-protein kinase Sgk3 (Homo sapiens). As to conditions: at 1 µM.
For assay [18], the target named is 5'-AMP-activated protein kinase catalytic subunit alpha-1 (Homo sapiens) (UniProt Q13131). The conditions noted are these: at 0.1 µM.
5'-AMP-activated protein kinase catalytic subunit alpha-1 (Homo sapiens), sequence (Q13131 whole entry, looked up): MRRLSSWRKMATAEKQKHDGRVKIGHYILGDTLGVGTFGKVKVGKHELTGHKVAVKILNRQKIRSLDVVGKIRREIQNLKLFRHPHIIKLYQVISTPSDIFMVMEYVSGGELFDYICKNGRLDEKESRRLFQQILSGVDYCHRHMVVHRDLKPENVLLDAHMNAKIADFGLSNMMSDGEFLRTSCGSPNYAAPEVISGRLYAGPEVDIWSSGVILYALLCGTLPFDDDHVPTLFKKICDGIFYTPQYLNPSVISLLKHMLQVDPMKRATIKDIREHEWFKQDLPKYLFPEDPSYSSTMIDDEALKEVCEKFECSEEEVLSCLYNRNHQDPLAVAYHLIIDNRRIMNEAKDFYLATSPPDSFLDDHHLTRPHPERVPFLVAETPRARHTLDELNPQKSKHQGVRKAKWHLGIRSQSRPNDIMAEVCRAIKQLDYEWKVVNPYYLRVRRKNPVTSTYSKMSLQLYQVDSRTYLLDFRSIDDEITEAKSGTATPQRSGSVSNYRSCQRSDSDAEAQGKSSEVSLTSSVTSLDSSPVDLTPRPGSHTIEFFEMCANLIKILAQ
Assay [19] has the same target. The conditions noted are these: at 1 µM.
The target in assay [20] is 5'-AMP-activated protein kinase catalytic subunit alpha-2 (Homo sapiens) (UniProt P54646). As to conditions: at 0.1 µM.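 Also: mean inhibition measured on the AMPK complex of alpha2, beta1 and gamma1 subunits.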
5'-AMP-activated protein kinase catalytic subunit alpha-2 (Homo sapiens), sequence (P54646 whole entry, looked up): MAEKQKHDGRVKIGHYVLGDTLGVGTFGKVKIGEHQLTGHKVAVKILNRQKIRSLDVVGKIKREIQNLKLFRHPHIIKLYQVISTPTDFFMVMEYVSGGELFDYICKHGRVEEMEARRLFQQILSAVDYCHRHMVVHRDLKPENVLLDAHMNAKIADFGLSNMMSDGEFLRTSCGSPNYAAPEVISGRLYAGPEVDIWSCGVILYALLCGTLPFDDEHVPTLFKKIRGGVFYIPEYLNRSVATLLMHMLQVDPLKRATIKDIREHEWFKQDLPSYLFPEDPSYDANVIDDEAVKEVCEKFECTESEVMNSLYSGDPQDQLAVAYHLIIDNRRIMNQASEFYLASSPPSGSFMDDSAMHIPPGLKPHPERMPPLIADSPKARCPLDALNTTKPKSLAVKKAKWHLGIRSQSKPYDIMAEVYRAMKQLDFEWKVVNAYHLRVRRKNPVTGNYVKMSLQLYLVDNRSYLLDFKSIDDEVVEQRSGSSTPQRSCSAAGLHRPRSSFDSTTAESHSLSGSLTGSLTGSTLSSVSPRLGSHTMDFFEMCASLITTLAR

Ribosomal protein S6 kinase alpha-6 (Homo sapiens), sequence (Q9UK32 whole entry): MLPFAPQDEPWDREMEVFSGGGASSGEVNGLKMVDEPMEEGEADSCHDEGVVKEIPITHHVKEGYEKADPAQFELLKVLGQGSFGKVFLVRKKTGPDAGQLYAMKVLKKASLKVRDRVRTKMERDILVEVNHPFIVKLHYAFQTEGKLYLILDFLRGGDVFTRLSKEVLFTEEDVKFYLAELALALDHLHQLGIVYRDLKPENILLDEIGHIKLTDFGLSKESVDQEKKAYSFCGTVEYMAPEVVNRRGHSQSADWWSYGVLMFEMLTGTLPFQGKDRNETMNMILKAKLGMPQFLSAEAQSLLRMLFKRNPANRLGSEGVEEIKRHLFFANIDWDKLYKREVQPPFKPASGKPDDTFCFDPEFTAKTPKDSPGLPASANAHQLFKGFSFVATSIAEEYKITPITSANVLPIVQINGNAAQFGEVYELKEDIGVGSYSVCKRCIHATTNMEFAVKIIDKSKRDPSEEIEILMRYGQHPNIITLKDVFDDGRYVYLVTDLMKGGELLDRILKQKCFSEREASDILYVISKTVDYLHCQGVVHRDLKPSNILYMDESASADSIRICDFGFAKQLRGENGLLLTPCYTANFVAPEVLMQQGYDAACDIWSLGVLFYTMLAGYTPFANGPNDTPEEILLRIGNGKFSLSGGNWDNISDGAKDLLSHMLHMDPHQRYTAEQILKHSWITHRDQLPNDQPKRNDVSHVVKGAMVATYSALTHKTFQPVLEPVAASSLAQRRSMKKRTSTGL
Rho-associated protein kinase 2 (Homo sapiens), sequence (O75116 whole entry, looked up): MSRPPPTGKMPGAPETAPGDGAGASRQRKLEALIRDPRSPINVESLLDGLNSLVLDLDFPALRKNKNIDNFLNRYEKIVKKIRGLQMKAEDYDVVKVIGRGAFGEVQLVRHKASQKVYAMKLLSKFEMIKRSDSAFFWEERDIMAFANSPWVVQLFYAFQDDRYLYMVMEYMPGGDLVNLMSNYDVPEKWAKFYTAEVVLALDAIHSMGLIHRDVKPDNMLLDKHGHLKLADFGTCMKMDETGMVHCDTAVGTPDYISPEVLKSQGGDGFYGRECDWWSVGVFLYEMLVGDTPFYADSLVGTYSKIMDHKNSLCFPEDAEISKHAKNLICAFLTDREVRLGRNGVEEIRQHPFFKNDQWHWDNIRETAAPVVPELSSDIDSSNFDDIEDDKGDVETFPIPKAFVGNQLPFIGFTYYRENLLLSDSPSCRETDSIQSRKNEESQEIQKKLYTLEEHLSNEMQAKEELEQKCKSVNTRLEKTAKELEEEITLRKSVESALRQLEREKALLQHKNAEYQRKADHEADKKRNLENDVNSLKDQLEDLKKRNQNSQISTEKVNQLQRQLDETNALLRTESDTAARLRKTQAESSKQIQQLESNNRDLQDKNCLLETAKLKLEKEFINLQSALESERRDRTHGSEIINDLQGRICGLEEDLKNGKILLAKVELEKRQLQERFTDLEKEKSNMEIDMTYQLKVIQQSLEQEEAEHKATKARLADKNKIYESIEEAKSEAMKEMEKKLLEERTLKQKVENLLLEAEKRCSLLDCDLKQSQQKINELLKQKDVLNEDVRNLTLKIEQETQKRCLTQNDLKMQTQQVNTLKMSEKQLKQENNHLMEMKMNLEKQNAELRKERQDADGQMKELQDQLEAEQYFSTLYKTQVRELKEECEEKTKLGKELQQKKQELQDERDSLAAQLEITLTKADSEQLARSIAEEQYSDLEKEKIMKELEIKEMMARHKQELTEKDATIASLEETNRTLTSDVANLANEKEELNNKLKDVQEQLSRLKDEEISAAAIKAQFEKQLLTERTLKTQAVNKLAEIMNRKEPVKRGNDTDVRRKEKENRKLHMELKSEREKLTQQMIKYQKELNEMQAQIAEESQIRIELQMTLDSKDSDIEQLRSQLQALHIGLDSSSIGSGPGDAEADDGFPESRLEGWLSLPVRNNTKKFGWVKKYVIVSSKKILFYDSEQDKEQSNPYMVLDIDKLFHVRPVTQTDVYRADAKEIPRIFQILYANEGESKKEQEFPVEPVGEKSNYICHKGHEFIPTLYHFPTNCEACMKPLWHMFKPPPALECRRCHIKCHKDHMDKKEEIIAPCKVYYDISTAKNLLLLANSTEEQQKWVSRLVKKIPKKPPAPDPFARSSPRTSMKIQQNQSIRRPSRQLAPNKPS
Ribosomal protein S6 kinase alpha-3 (Homo sapiens), sequence (P51812 whole entry): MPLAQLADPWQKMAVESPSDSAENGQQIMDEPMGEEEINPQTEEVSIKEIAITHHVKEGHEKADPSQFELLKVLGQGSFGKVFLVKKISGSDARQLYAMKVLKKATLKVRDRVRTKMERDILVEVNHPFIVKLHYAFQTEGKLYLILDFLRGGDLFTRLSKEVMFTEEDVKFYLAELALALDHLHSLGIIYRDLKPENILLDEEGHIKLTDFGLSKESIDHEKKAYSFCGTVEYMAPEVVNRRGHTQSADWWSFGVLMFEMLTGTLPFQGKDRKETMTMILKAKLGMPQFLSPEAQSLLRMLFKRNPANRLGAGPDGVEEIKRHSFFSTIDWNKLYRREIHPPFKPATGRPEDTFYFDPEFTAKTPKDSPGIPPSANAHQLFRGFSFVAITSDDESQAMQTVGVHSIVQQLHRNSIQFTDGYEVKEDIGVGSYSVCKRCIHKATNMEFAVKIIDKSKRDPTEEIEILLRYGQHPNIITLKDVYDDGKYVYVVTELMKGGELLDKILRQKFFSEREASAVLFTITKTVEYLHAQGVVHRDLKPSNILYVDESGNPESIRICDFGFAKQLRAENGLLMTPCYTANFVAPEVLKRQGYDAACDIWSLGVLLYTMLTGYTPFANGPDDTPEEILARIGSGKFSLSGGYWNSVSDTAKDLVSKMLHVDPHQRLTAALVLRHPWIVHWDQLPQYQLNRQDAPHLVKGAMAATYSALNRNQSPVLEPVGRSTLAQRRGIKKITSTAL

In the case of `Nc1ccc(C#Cc2cncnc2Nc2ccc(OCc3cccc(F)c3)c(Cl)c2)cc1`, the inhibition in assay [1] turned out to be 2.72%; in assay [2], 1.93%; in assay [3], 1.92%; in [4], 1.19%; in [5] it was 1.59%; in assay [6], 0.98%. The inhibition in [7] worked out at 1.75%; in assay [8] it was 1.56%; in assay [9], 3.21%; in assay [10] it was 0.9%; in assay [11], 0.51%; in assay [12], 1.87%. Besides, the inhibition in assay [13] turned out to be 2.62%; in assay [14], 4.82%; in assay [15], 3.04%; in assay [16], 2.22%; in [17], 2.3%; in assay [18], 1.54%. Besides, the results for the inhibition in assay [19] and in assay [20] were 2.87% and -0.27%, respectively.

Regarding `COc1cc2ncnc(Nc3ccc(C)c(O)c3)c2cc1OC`, the inhibition in [1] is 0.99%; in assay [2], 3.05%; in [3], 3.9%; in assay [4], 1.8%; in [5] it was 6.05%; in [6], 1.52%. Moreover, the inhibition turned out to be 3.02% in assay [7]; 3.28% in [8]; 3.51% in assay [9]; 2.48% in assay [10]; 3.03% in assay [11]; 2.84% in [12]. Further, the inhibition in [13] was 5.46%; in [14], 3.56%; in assay [15] it was 2.34%; in [16], 2.82%; in assay [17], 4.55%; in assay [18], 4.38%. For the same compound, the inhibition in assay [19] was 5.7%; in assay [20], 3.32%.

For `N#Cc1c(NC(=O)c2ccccc2F)sc2c1CCCC2`, the inhibition in assay [1] was 0.92%; in assay [2] it was -0.61%; in [3], 0.55%; in assay [4] it was 0.59%; in assay [5] it was 1.03%; in assay [6], 0.77%. Besides, the inhibition is 2.33% in [7]; -0.49% in assay [8]; 0.67% in [9]; -0.24% in [10]; 0.41% in assay [11]; 0.71% in assay [12]. Besides, the inhibition in [13] was 0.65%; in assay [14] it was -4.27%; in assay [15] it was -5.49%; in assay [16] it was -2.68%; in [17], -2.69%; in assay [18] it was -0.84%. The inhibition in assay [19] came to 0.73%; in [20], 1.26%.

Turning to `CN1CCN(C(=O)c2ccc(NC(=O)Nc3ccc(N(C)c4ccnc(Nc5ccc(CS(C)(=O)=O)cc5)n4)cc3)cc2)CC1`, the inhibition in assay [1] worked out at 18.7%; in assay [2] it was 11.3%; in assay [3] it was 52%; in assay [4], 0.85%; in assay [5], 2.5%; in [6], 0.47%. In addition, the inhibition in assay [7] stood at 2.98%; in assay [8], 2.14%; in assay [9], 4.07%; in assay [10] it was 2.06%; in [11] it was 5.11%; in assay [12] it was 0.94%. Moreover, the inhibition in [13] was found to be 3.35%; in assay [14] it was 1.96%; in [15], 7.04%; in [16] it was 2.75%; in [17], 1.79%; in assay [18], 2.09%. The inhibition stood at 5.52% in assay [19] and 3.27% in assay [20].

For `CCCN1CCCC(c2ccc(Nc3nc(Nc4cc(F)ccc4C(N)=O)c4cc[nH]c4n3)c(OC)c2)C1` (stereo not given), the inhibition in [1] worked out at 67.7%; in assay [2], 27.2%; in [3], 71.3%; in [4] it was 35.1%; in assay [5], 72.5%; in [6], 22.6%. For the same compound, the inhibition in assay [7] is 40.2%; in assay [8] it was 9.15%; in assay [9], 38%; in assay [10], 19.7%; in assay [11], 54.1%; in assay [12] it was 3.79%. Also, the inhibition in assay [13] came out at 4.78%; in assay [14], 1.44%; in [15], 6.37%; in [16], 4.46%; in [17] it was 0.16%; in [18], 6.07%. For the same compound, the inhibition in [19] is 20.3%; in assay [20], 4.5%.

Consider `NS(=O)(=O)c1ccc(Nc2cc(-c3cccc(O)c3)n[nH]2)cc1`, for which the inhibition stood at 2.17% in assay [1]; 3.43% in [2]; 4.85% in [3]; 2.5% in assay [4]; 6.11% in assay [5]; 2.14% in assay [6]. Moreover, the inhibition was determined as 6.36% in assay [7]; 1.18% in assay [8]; 5.39% in [9]; 1.24% in assay [10]; 4.67% in assay [11]; 6.76% in assay [12]. Also, the inhibition was 4.48% in assay [13]; 2.52% in [14]; 1.36% in assay [15]; 6.64% in assay [16]; 2.75% in assay [17]; 5.36% in assay [18]. The inhibition in assay [19] is 11.1%; in assay [20], 5.11%.

With `Cc1ccc2c(-c3ccnc(Nc4ccc5c(c4)OCCO5)n3)c(-c3ccc(C(F)(F)F)cc3)nn2n1`, the inhibition in assay [1] worked out at 1.22%; in assay [2], 0.44%; in assay [3], 1.89%; in assay [4] it was 0.91%; in assay [5], 0.79%; in assay [6] it was 1.19%. Besides, the inhibition in assay [7] is 1.86%; in [8], 1.06%; in [9] it was 1.53%; in assay [10], -0.18%; in [11], 0.44%; in assay [12] it was 0.85%. Further, the inhibition in [13] was 1.65%; in assay [14], -0.62%; in assay [15] it was -1.7%; in [16], 0.16%; in [17], -1.14%; in [18], 0.51%. Besides, the results for the inhibition in assay [19] and in assay [20] were 3.23% and 0.13%, respectively.
